# Only some compounds are listed: those with a hit (about 7.5% of all), similar ones and a draw of the others.
# NPC1 prom act – NPC1 promoter activation | Huh7 NPC1 promoter luciferase reporter, 24 h | Potency, µM (top dose mostly 9.22 µM), without a hit: at the highest dose activation, most hits filed as activators | 2.4% of 320,000 active; also: % of control where 0% means no effect; nearly all actives have a fitted effect of over 60% in size
#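 In 1536-well qHTS, Huh7 cells harboring an NPC1 promoter–luciferase construct received compound for 24 h; activation was quantified by luminescence following luciferase reagent addition.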
# SMN2 splice up – enhancers of SMN2 splice variant expression; HEK293 SMN2-luciferase splicing reporter, luminescence, 30-36 h; 2.8% of 210,000 active; AID 1458; Potency, µM (titrated, usually from 46.1 µM), without a hit: top-dose activity change, positive = activation, usual class: activators; also: % of control where 0% means no effect; nearly all actives have a fitted effect of over 55% in size
#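 HEK293 cells carry an SMN2 […]–luciferase reporter in which exon 7 inclusion puts luciferase in frame. Cells were plated 10-12 h before compound addition, then incubated 30-36 h at 37C. ONE-Glo luminescence was read; sodium butyrate at 4.5 mM final served as control.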
# ELG1 genotoxic – inducers of genotoxicity in HEK293T ELG1-luciferase cells; HEK293T ELG1-luciferase reporter, luminescence, 16 h; Potency, µM (top dose mostly 46 µM), for the others: at the highest dose activity change, positive = activation, hits mostly activators; 1.3% of 330,000 active; AID 504466; also: % of control where 0% means no effect; nearly all actives have a fitted effect of over 60% in size
#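 ELG1-luciferase HEK293T cells, 2,000/well; compound pinned in; 16 hr, 37 °C, 5% CO2; ONE-Glo, 30 min RT; luminescence on CCD imager.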
# KinaseGlo FLuc – Kinase-Glo luciferase inhibition (counter-screen) | Kinase-Glo luciferase, ATP luminescence, 8 min | Q27757 | 0.28% of 200,000 active | AID 1379 | Potency, µM (titrated, usually from 38.3 µM), inactives show at the top dose activity change, negative = inhibition, usual class: inhibitors; also: % is scaled to controls: 0 for no effect and ±100 for the full control effect; nearly all actives have a fitted effect of over 60% in size
#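 Luminescence was the read-out, taken after 8-minute incubation at ambient temperature. Luciferase turned over luciferin with 10 uM ATP in imidazole pH 7.2 buffer containing KCl, MgCl2, Tween 20 and BSA.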
# FLuc counter – counter-screen for miR-21 project: firefly luciferase inhibitors or activators; P08659; purified FLuc, Km substrates, luminescence inhibition; Potency, µM (doses to about 57.5 µM), for inactives: at the top dose activity change, negative = inhibition, hits mostly inhibitors; 6.9% of 360,000 active;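 also: plate controls were vehicle for no effect and reference inhibitor for full effect; nearly all actives have a fitted effect of over 55% in size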
# Target sequence (P08659 whole entry, looked up): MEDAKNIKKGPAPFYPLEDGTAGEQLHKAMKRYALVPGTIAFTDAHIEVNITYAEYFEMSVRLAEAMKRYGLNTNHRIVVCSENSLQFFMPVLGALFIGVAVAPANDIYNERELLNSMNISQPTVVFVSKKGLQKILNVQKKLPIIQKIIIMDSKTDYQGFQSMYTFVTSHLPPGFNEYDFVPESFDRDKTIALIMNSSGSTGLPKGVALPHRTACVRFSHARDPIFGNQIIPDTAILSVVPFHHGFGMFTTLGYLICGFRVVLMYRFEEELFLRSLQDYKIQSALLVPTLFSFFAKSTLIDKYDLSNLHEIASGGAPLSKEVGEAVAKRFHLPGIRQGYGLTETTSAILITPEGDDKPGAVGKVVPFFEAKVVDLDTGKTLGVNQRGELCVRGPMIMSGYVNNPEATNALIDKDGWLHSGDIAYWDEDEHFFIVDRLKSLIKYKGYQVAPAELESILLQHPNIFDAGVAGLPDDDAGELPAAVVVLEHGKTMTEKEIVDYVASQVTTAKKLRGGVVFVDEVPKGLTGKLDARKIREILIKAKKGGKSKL
#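 Purified P. pyralis luciferase, 10 nM final, with Km-level 10 uM D-luciferin and 10 uM ATP in 50 mM Tris acetate pH 7.5, 10 mM Mg acetate, 0.01% Tween-20, 0.05% BSA; 6-point qHTS titration about 60 µM downward; luminescence read.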
# Rab9 prom act – activators of Rab9 promoter; 2.8% of 320,000 active; Potency, µM (top dose mostly 9.22 µM), inactives show at the highest dose activation, negative = inhibition, usual class: activators; Huh7 Rab9 promoter-luciferase reporter, luminescence, 24 h; also: % of control where 0% means no effect; nearly all actives have a fitted effect of over 60% in size
#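 Cell-based reporter: Huh7 stable for Rab9 promoter-driven luciferase, plated in reduced-serum medium with 10% FBS at 1500 cells/well, compound-treated 24 h at 37 °C, luminescence read after 10 min reagent.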
# Starred values were filed as active, the others as inactive; ? = inconclusive; / = not tested or not shown; [ ] = remark or other dose. Calls follow the shape of the dose curve; as a rule, active = well fitted curve in the direction sought with a large enough effect; inconclusive = small, poorly fitted or top-dose-only effect, or another doubt; inactive = no such curve, though single readings can be large; an effect the other way counts as inactive or inconclusive. Potency is read from the fitted curve at half-maximal effect.
SMILES,NPC1 prom act,SMN2 splice up,ELG1 genotoxic,KinaseGlo FLuc,FLuc counter,Rab9 prom act
NC(=O)c1c(NC(=O)c2ccc([N+](=O)[O-])o2)sc2c1CCCC2,15%,/,1%,/,-15%,11%
O=C(O)c1cc(-c2cccc([N+](=O)[O-])c2)nc2ccccc12,1%,/,2%,/,19µM*,-3%
CCn1ncc(N(C)N)c(Cl)c1=O,0%,10%,4%,-2%,6%,-8%
CCOc1ccc(C(=O)Nc2ccc3[nH]ncc3c2)cc1,1.3µM*,/,13%,/,1.3µM*,1.4µM*
CC(C)COC(=O)N1CCCC1C(=O)O (stereo not given),7%,11%,4%,-1%,1%,3.2µM*
COc1cccc(CNC(=O)CCC2CCCN(C(=O)c3cc4ccccc4o3)C2)c1 (stereo not given),?,/,11%,/,13µM*,4.5µM*
O=C(O)c1ccc(-c2nc(-c3ccc(Cl)cc3)cs2)cc1,?,4.5µM*,19%,1%,0.95µM*,0.32µM*
Cc1ccc(OCC(=O)Nc2sc3c(c2C#N)CCC3)cc1,?,5%,?,-3%,4.8µM*,?
O=C(/C=C/Nc1ccccc1C(=O)O)c1cccs1,1.4µM*,11µM*,16µM*,-15%,3.4µM*,1µM*
Nc1c(C(=O)NCC2CCCO2)sc2nc3c(c(-c4ccco4)c12)CC/C3=C\c1ccco1 (stereo not given),1%,-1%,1%,-7%,5.4µM*,3%
O=C(CSc1ncccn1)NCc1ccccc1Cl,4µM*,13µM*,18µM*,-3%,27µM*,1.4µM*
CN(C)c1ccc(-c2nnc(-c3cccs3)o2)cc1,0.5µM*,2.2µM*,?,-13%,0.76µM*,0.32µM*
CCOC(=O)COc1ccc(-c2nnc(-c3ccccc3)o2)cc1,3%,/,21%,-1%,6µM*,11%
CCOC(=O)c1c(C)[nH]c(C(=O)COC(=O)CCSc2ccccc2)c1C,9%,23%,?,-1%,17µM*,2%
O=C(NCCc1ccccc1)c1ccco1,?,13µM*,?,-7%,?,?
COc1ccc2nc(N/C(N)=N/C(=S)Nc3cccc(C)c3)nc(C)c2c1,-3%,-29%,-4%,2%,?,-5%
Cc1ccc(-c2cc(C(=O)NN3CCOCC3)c3cc(Br)ccc3n2)o1,-4%,10%,-6%,-2%,?,-5%
O=S(=O)(NCCc1nnc2ccc(SCc3cccc(Cl)c3)nn12)c1ccccc1,/,/,/,/,0%,/
O=C1S/C(=C\C=C\c2ccco2)C(=O)N1c1ccccc1,?,-9%,8%,1%,?,?
NC(=O)c1c(NC(=O)c2noc3c2CCCC3)sc2c1CCCC2,/,14µM*,/,/,?,/
CC(C)c1nnc(NC(=O)c2ccc3ccccc3c2)s1,1µM*,/,?,/,2.1µM*,1µM*
CC(=O)N/N=C/c1cc(C)n(-c2ccc(Br)cc2)c1C,5%,-13%,0%,2%,-18%,10%
CCOC(=O)c1c(C)[nH]c(C(=O)COC(=O)[C@H](C)NC(=O)c2ccccc2Cl)c1C,12%,19%,?,-2%,21µM*,29%
CCOC(=O)C1=C(CN2CCN(c3ccccc3F)CC2)NC(=O)NC1c1ccc(OC)cc1 (stereo not given),/,/,/,/,-11%,/
N/C(Cc1ccc(Cl)cc1Cl)=N\OC(=O)Cc1ccc(Cl)cc1,0%,-7%[1.84 µM],3%,-3%,-1%,0%
SMILES,NPC1 prom act,SMN2 splice up,ELG1 genotoxic,KinaseGlo FLuc,FLuc counter,Rab9 prom act
O=S(=O)(NCc1ccccc1Cl)c1cccs1,10%,-10%,-15%,-3%,-2%,12%
O=C(O)c1cc(NC(=O)C2CCCO2)cc(C(=O)O)c1 (stereo not given),-2%,/,3%,/,2%,0%
Cc1cccc(CC(=O)N2CCCC2)c1,-3%,/,4%,/,-1%,-1%
O=C(Nc1cccc(Br)c1)c1cc2ccccc2o1,3.2µM*,/,?,/,2.4µM*,2.8µM*
O=C1N/C(=N\N=C\c2cccs2)SC1Cc1cccc(Cl)c1 (stereo not given),-17%,-51%,0%,6%,-4%,-10%
Oc1ccc(-c2nc(-c3ccc(O)c(O)c3)cs2)cc1,-4%,20µM*,?,-8%,15µM*,5%
COc1ccc(CNc2nc3ccccc3n2C)c(O)c1,2.5µM*,/,?,/,8.5µM*,3.2µM*
O=C(O)CCC(=O)Nc1cc(C(F)(F)F)cc(C(F)(F)F)c1,-2%,/,1%,/,0%,2%
Cc1cc(C)cc(NC(=O)c2oc3ccc4c(c3c2C)C(=O)CC(C)(C)O4)c1,/,/,/,/,0.76µM*,/
NS(=O)(=O)c1cccc(NC(=O)c2cccc(-c3ccc(O)cc3)c2)c1,1%,/,1%,/,17µM*,-1%
Cc1ccc(NC(=O)/C=C/c2cccc([N+](=O)[O-])c2)nc1,1%,11%,16%,5%,-1%,19%
O=c1[nH]c(/C=C\c2cccc(F)c2)nc(O)c1[N+](=O)[O-],-1%,/,0%,/,-11%,-3%
O=C(NC(=O)c1ccccc1)Nc1ccccc1,0.45µM*,/,?,/,?,0.63µM*
O=C(Nc1nnc(C2=COCCO2)o1)c1ccc([N+](=O)[O-])cc1,1%,/,-6%,/,-3%,1%
COC(=O)c1ccccc1OCC(=O)NC1CCCCC1,16%,5%,21µM*,-1%,?,23%
CCOC(=O)N1CCC(NC(=O)c2c(C)nn(-c3ccc(C)cc3)c2-n2cccc2)CC1,/,/,/,/,-8%,/
CC(C)n1c2ccccc2c2nnc(SCC(=O)Nc3ccccc3C(=O)O)nc21,-1%,-20%,2%,3%,19µM*,1%
CCOc1ccccc1C(=O)NN1C(=O)C2CCCCC2C1=O (stereo not given),-2%,-4%,2%,0%,0%,0%
COc1cc(Cl)ccc1OCc1cc(C(=O)NC(C)Cc2cnccn2)no1 (stereo not given),2.5µM*,/,?,/,6.7µM*,1.1µM*
CC(=O)OC1CCC2(C)C(=CCC3C2CCC2(C)C3C[C@@H]3O[C@]32C(C)=O)C1 (stereo not given in full),/,/,/,0%,/,/
Cc1ccccc1-n1nc(C(=O)c2cccs2)cc(-c2nc3ccccc3[nH]2)c1=N,0%,-29%,-11%,6%,2%,-4%
N/C(=N\OC(=O)c1ccccc1Cl)c1ccccc1,3.2µM*,11µM*,?,?,0.38µM*,3.2µM*
O=C(Nc1ccc2c(c1)OCCO2)c1ccccc1,0.45µM*,/,3.7µM*,/,3.4µM*,0.79µM*
CCOC(=O)Cc1nnc(-c2ccccc2)o1,-1%,9%,3%,-3%,-2%,-1%
Cc1cccc(/C(N)=N/OC(=O)c2ccc3c(c2)OCO3)c1,2.8µM*,25µM*,9.2µM*,10µM*,0.19µM*,2.8µM*
